# This is a sample that favours compounds with a hit; in the whole collection about 2.5% have one here.
# L3MBTL1 inh – blocks human L3MBTL1 | AlphaScreen L3MBTL1–H3K9me1 peptide binding | Potency, µM (doses to about 57.1 µM), inactives show top-dose activity, negative = inhibition, hits mostly inhibitors | Q9Y468 | 0.66% of 230,000 active | AID 485360; further: on the % scale 0 is the no-effect control and ±100 the full control effect; nearly all actives have a fitted effect of over 60% in size
#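 AlphaScreen assay: L3MBTL1 (50 nM final) was preincubated 30 min at room temperature with biotinylated H3(1-15)K9me1 peptide (75 nM final), then 30 min with library compounds; streptavidin donor and nickel chelate acceptor beads (10 ug/mL final) added, 30 min dark.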
# POLI inh – DNA polymerase iota (human) inhibition; Q9UNA4; Pol iota fluorescent replication assay, 10 min; Potency, µM (series often up to 115 µM), without a hit: top-dose activity, negative = inhibition, most hits filed as inhibitors; 1% of 390,000 active; AID 588590
#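 Fluorescent replication assay read twice, at 0 min and 10 min after adding 50 nM (final) substrate. Enzyme (10 nM) and compounds were first incubated 15 min at room temperature; enzyme-free buffer wells were negative controls.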
# Pol kappa inh-1 – inhibitors of human DNA polymerase kappa; purified Pol kappa, fluorescent DNA synthesis assay, 10 min; Potency, µM (series often up to 107 µM), inactives show at the top dose activity, negative = inhibition, actives largely listed as inhibitors; 0.53% of 400,000 active; AID 588579; further: on the % scale 0 is the no-effect control and ±100 the full control effect
#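 50 nM final substrate added after 15 min RT preincubation of 10 nM Pol kappa with compound; fluorescence read at 0 and 10 min.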
# Pol eta inh-1 – DNA polymerase eta (human) inhibition. Q9Y253. Potency, µM (doses to about 114 µM), without a hit: top-dose activity change, negative = inhibition, actives largely listed as inhibitors. AID 588591. 1.2% of 390,000 active. recombinant Pol eta, fluorescent DNA replication assay; further: on the % scale 0 is the no-effect control and ±100 the full control effect
# Target sequence (Q9Y253 whole entry, looked up): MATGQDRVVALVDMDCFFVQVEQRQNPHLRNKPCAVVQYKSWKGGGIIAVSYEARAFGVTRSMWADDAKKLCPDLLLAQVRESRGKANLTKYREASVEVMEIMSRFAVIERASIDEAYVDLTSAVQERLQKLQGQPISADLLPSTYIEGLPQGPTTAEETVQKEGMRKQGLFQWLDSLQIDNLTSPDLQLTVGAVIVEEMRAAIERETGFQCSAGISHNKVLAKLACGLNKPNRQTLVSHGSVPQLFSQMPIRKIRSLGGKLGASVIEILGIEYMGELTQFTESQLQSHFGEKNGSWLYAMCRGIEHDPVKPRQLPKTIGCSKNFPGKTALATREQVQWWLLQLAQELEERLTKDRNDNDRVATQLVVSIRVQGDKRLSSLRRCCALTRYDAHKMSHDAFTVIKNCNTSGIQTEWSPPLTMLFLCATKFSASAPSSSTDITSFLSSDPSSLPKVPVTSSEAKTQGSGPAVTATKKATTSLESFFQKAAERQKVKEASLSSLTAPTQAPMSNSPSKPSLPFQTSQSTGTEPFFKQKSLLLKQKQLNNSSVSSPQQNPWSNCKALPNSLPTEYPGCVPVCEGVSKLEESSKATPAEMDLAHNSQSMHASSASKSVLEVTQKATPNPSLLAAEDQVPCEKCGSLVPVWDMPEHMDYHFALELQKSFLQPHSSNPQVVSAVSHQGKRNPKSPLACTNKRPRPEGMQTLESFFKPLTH
#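 Pol eta at 10 nM preincubated with compounds 15 min at room temperature; reaction started with fluorescent substrate (50 nM final) and read kinetically at 0 and 10 min.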
# POLB inh – inhibitors of human DNA polymerase beta; P06746; Pol beta primer extension/strand displacement, fluorescence kinetic; Potency, µM (series often up to 114 µM), for the others: at the top dose activity change, negative = inhibition, most hits filed as inhibitors; 1.3% of 340,000 active; AID 485314; further: on the % scale 0 is the no-effect control and ±100 the full control effect
#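 Human Pol beta at 10 nM; strand-displacement substrate 50 nM final. Compound exposure 15 min at room temperature before start, reaction 10 min at room temperature.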
# APEX1 inh – inhibitors of human APE1 endonuclease; P27695; recombinant APE1, TAMRA/BHQ-2 abasic DNA cleavage fluorescence; Potency, µM (highest dose often 65.8 µM), for inactives: at the highest dose activity change, negative = inhibition, usual class: inhibitors; 0.35% of 350,000 active;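 further: plate controls were vehicle for no effect and reference inhibitor for full effect; nearly all actives have a fitted effect of over 55% in size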
#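 Kinetic fluorescence read (525 ex/598 em nm, three reads 60 s apart) of AP-site incision; signal = third minus first read. Enzyme 0.75 nM, dual-labelled THF duplex 50 nM, compound preincubation 15 min RT.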
# Pol kappa inh-2 – Pol kappa (human) inhibition, cherry-pick confirmation. shares compounds with Pol eta inh-1. purified Pol-kappa, fluorescent strand-displacement substrate. 76% of 920 active. AID 720501. Potency, µM, usual class: inhibitors
# Pol eta inh-2 – Pol eta (human) inhibition, cherry-pick confirmation; shares compounds with Pol eta inh-1; Pol eta primer extension, TAMRA/BHQ fluorescence, 10 min; Potency, µM, most hits filed as inhibitors; 64% of 2,600 active
# Numbers without * were called inactive; u = inconclusive; x = no result given; [ ] = remark or other dose. The call rests on the fitted dose curve; in most records, active means well fitted curve in the direction sought with a large enough effect; inconclusive means small, poorly fitted or top-dose-only effect, or another doubt; inactive means no such curve, though single readings can be large; an effect the other way counts as inactive or inconclusive. Potency means the concentration at half of the fitted maximal effect.
SMILES,L3MBTL1 inh,POLI inh,Pol kappa inh-1,Pol eta inh-1,POLB inh,APEX1 inh,Pol kappa inh-2,Pol eta inh-2
CC(=O)c1ccc(N2CCN(S(=O)(=O)c3ccc(-c4coc(C)n4)cc3)CC2)cc1,x,u,-4%[60.1 µM],79µM*,45µM*,x,x,u
O=C1NN(c2cccc(Br)c2)C(=O)/C1=C/c1ccc(-c2cc([N+](=O)[O-])ccc2O)o1,x,u,79µM*,10µM*,u,2%,x,30*
Cc1ccc(C(=O)NCc2occc2C(=O)O)o1,x,u,u,28µM*,20µM*,u,24*,30*
N#Cc1ccccc1OCC(=O)NC(=O)NCc1ccco1,x,u,-39%,40µM*,-29%,u,x,u
CN(C)c1ccc(N2C(=O)CSC2=S)cc1,u,u,-43%,-12%,-9%,10µM*,x,u
Cn1nnnc1SCC1=C(C(=O)O)N2C(=O)C(NC(=O)Cn3nc(C(F)F)cc3C3CC3)C2SC1 (stereo not drawn),x,35µM*,u,20µM*,18µM*,-5%,x,u
COc1ccccc1-n1nnnc1SCC(=O)NCC1CCCO1 (stereo not drawn),8%,-8%,5%,-12%,x,15%,x,x
CCN(CC)CCOc1ccc(Br)cc1,-7%,18%,-10%,-1%,4%,1%,x,x
Cc1cc2c(cc1S(=O)(=O)N(C)CC(=O)Nc1cccc(C#N)c1)OCC(=O)N2,x,13%,-3%[60.1 µM],-4%,-2%,x,x,x
CCc1c(C)c2ccccc2[nH]c1=O,x,68%,6%,x,x,x,x,x
O=C(CCc1nnc2ccc(NCc3ccco3)nn12)Nc1ccccn1,x,20%,5%,28µM*,u,7%,x,u
O=C(O)c1ccc(S(=O)(=O)N[C@H](Cc2ccc(O)cc2)C(=O)O)cc1,u,x,x,x,x,u,x,34*
N=C1C(c2nc3ccccc3[nH]2)=C(O)CN1c1ccccc1,x,3%,-1%,-16%,13%,-5%,x,x
Cc1ccccc1NS(=O)(=O)c1ccc2[nH]cc(C(=O)N3CCCC3)c(=O)c2c1,x,u,5%[60.1 µM],89µM*,u,x,x,u
CCN1CCN(Cc2c(O)ccc3c2O/C(=C\c2ccccc2)C3=O)CC1,x,14%,0%,-17%,-23%,-7%,x,x
Cc1cc(C)n2c(SCC(O)=C(C#N)c3nc4ccccc4[nH]3)nnc2n1,x,11µM*,u,25µM*,x,x,x,u
COc1ccc(C2=Nn3c(nnc3-c3ccccc3C(F)(F)F)SC2)cc1OC1CCCC1,x,x,x,x,x,-4%,x,x
O=C1c2cccc3c2[C@@H](CCC3)CN1[C@@H]1CN2CCC1CC2,x,x,1%[19.4 µM],x,x,x,x,x
CCOc1ccc(-c2cc(C)n3nc(C(N)=O)cc3n2)cc1,x,28µM*,-18%,22µM*,u,-3%,x,u
COc1ccc(NC(=O)/C(C#N)=C/c2ccc(-c3ccc(Cl)c(C(=O)O)c3)o2)cc1,16%,u,-26%,22µM*,0%,-13%,u,x
CCOC(=O)c1sc(NC(=O)c2nc3ncccn3n2)c(C(=O)OC)c1C,x,-4%,-16%,-10%,16%,x,x,x
CN(CC(=O)Nc1ccc(F)cc1)CC(=O)N1CCCC1,-8%,36%,4%,-3%,x,42%,x,x
